High-throughput results deposited in PubChem BioAssay by The Scripps Research Institute Molecular Screening Center.
hgDAF-12 ag – activates the H. glycines DAF-12 receptor ligand-binding domain. activation, % at 6.8 µM. AID 687014. HEK293 GAL4-hgDAF12 UAS-luciferase reporter, agonist luminescence; normalized to butyrate control. 1.8% of 370,000 active;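 active = activation above a cutoff set at the mean of all screened compounds plus 3 SD, cut at about 10% in these data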
DAX1 inh-1 – inhibitors of human orphan nuclear receptor DAX1 (NR0B1) | P51843 | HEK293 Gal4-DAX1 luciferase reporter, luminescence | inhibition, % at 6.75 µM | 0.99% of 340,000 active;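 active = inhibition above the mean over all tested compounds plus 3 SD, cut at about 4.2% in these data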;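 also: inhibition shows as a rise in luminescence from relieved DAX1 repression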
hcDAF-12 act – activates DAF-12 receptor from parasite H. contortus; AID 652067; 1.4% of 370,000 active; HEK293 hcDAF-12 lit1-tk-luc reporter, luminescence; 0% DMSO, 100% Δ7-dafachronic acid; activation, % at 6.8 µM;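 active = activation above the mean of all tested compounds plus 3 SD, cut at about 5.5% in these data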
ssDAF12 agonist – activates DAF-12 receptor from parasite S. stercoralis. HEK293 ssDAF-12/GRIP1 lit1-tk-luc reporter, luminescence; % of 3 µM dafachronic acid response. activation, % at 6.8 µM. 1% of 370,000 active;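 active = activation above the mean over all tested compounds plus 3 SD, cut at about 0.9% in these data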
DAX1 inh-2 – DAX1 (NR0B1) inhibition, primary screen; 1.1% of 370,000 active; HEK293T StAR-luciferase reporter, SF-1/DAX-1 repression relief; inhibition, % at 6.8 µM; AID 652010;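 active = inhibition above the mean over all tested compounds plus 3 SD, cut at about 3.6% in these data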;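 also: higher inhibition means more luminescence from relief of DAX-1 repression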
hgDAF12 ag – hgDAF-12 agonism, confirmation assay | shares compounds with hgDAF-12 ag | HEK293 GAL4-hgDAF12 luciferase reporter, agonist mode; percent of butyrate response | activation, % at 6.8 µM | 80% of 3,300 active | AID 743050;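 active = mean activation over triplicate wells above the hit cutoff derived from the earlier primary screen, cut at about 11% in these data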
LXRb DAF12 ctr – activates human LXR-beta, counter-screen for DAF-12 agonists. shares compounds with hgDAF-12 ag. HEK293 Gal4-LXR luciferase reporter, 24 h. activation, % at 6.8 µM. 3,300 tested, under 10 active. AID 743051;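 active = mean activation of the triplicate above a set limit carried over from the primary screen, none filed active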
Target sequence (P55055 whole entry, looked up, the tested form may be a part): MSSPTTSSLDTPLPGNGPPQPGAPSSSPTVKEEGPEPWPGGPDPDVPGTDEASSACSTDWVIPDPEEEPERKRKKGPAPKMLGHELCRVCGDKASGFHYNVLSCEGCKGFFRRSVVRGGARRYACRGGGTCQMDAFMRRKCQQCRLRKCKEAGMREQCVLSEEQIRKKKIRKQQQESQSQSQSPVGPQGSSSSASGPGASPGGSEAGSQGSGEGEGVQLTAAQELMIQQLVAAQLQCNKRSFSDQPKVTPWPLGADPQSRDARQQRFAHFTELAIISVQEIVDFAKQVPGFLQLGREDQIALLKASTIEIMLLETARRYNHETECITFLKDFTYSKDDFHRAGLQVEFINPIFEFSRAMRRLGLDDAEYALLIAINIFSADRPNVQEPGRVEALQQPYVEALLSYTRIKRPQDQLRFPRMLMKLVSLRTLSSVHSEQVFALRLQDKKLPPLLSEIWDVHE
Numbers stand for hits; – = inactive; · = no result shown. Compounds with a hit are over-represented: about 4.1% of the library has one in this group of screens.

SMILES | hgDAF-12 ag | DAX1 inh-1 | hcDAF-12 act | ssDAF12 agonist | DAX1 inh-2 | hgDAF12 ag | LXRb DAF12 ctr
O=C(O)c1cc(-c2ccc(N3CCOCC3)cc2)nn1-c1ccc(F)cc1F | 16.9 | – | – | – | – | – | –
CN(Cc1ccccc1)C(=O)c1csc(COCCO)n1 | – | · | – | – | – | · | ·
O=C(/C=C/c1ccc(Br)o1)Nc1nccs1 | 14.4 | – | 5.8 | – | – | 14.6 | –
c1ccc2oc(-c3ccc4nc[nH]c4c3)nc2c1 | 19 | – | – | – | 3.8 | 18 | –
COCCn1c(N)c(C(=O)c2cccc(S(=O)(=O)N3CCCCCC3)c2)c(=O)[nH]c1=O | – | – | – | – | – | · | ·
CCC1(CC)NC(=O)N(CC(=O)OCC(=O)Nc2cc(C)ccc2C)C1=O | – | – | – | – | – | · | ·
N/C(Cc1ccccc1Sc1ccccc1)=N\O | – | – | – | – | – | · | ·
CN(C)C(/C=C/Nc1cccc([N+](=O)[O-])c1)=C(C#N)C#N | – | – | – | – | – | · | ·
CC(C)(C)N(Cc1cn(Cc2ccccc2)nn1)S(=O)(=O)c1ccccc1Br | – | · | – | – | – | · | ·
CC(C)(C)c1ccc(OCCn2ccccc2=O)cc1 | 16 | – | 6.2 | – | – | 17 | –
Cn1c(C(=O)Nc2ccc3c(c2)OCO3)cc2c(=O)n(C)c3ccccc3c21 | – | – | – | – | – | · | ·
Clc1ccc(-c2csc(N3CCOCC3)n2)cc1 | – | – | – | – | – | · | ·
CCCSc1nsc(NC(=O)CCC)n1 | 19.0 | – | – | – | – | 14.8 | –
O=C(Nc1ccc(SC(F)F)cc1)c1ccccc1F | 16 | 6.2 | – | – | 3.9 | 15 | –
CC(C)(C)NS(=O)(=O)c1ccc(NC(=O)Cc2ccccc2[N+](=O)[O-])cc1 | – | – | – | – | – | · | ·
Cc1c(C(=O)Nc2ccccc2F)cnn1-c1ccccc1 | 13.6 | – | – | – | – | 12.8 | –
O=C(COC(=O)c1ccccc1Cc1ccccc1)Nc1ccc(SC(F)F)cc1 | 14 | – | – | – | – | 17 | –
CCCCN(CC)CCNC(=O)c1cc2c(C)nc3ccccc3c2o1 | 17.4 | – | – | – | – | – | –
Cc1ccc(NC(CC(=O)c2ccccc2)C(=O)O)cc1Cl (stereo unspecified) | 16.2 | 5.4 | 5.6 | – | 4.2 | 27.3 | –
COc1ccc(NC(C)=O)cc1S(=O)(=O)Nc1ccccc1C(=O)N1CCCC1 | – | – | – | – | – | · | ·
C=CCn1c(C)cc(C(=O)CSc2nc3ccccc3c(=O)[nH]2)c1C | – | – | – | – | – | · | ·
Nc1ccccc1Sc1ccc(C(=O)c2ccccc2C(=O)O)cc1[N+](=O)[O-] | – | – | – | – | – | · | ·
COC(=O)[C@@]12CCCCC3=C1N(CCC3)C(=O)[C@H]2CC(=O)N1CCOCC1 | – | · | – | – | – | · | ·
O=C(Nc1ccc(C(O)(C(F)(F)F)C(F)(F)F)cc1)c1ccc(Cl)cc1 | 14 | · | – | – | · | – | –
CC(=O)C(=Cc1cccc(C#N)c1)C(=O)c1ccccc1 | – | · | – | – | – | · | ·
SMILES | hgDAF-12 ag | DAX1 inh-1 | hcDAF-12 act | ssDAF12 agonist | DAX1 inh-2 | hgDAF12 ag | LXRb DAF12 ctr
Cc1ccc(/C=C\c2nccc3c2[nH]c2ccccc23)cc1 | 15.4 | – | – | – | 4.5 | – | –
COc1cc(/C=N/NC(=O)c2ccncc2)ccc1OCc1cnc(Cl)s1 | – | – | – | – | – | · | ·
COC(=O)c1cc2c(c3c4ccccc4n(S(=O)(=O)c4ccc(C)cc4)c13)C(=O)N(C)C2 | – | · | – | – | – | · | ·
CSc1nc(-c2ccc(N(C)C)cc2)c(C#N)c(=O)n1C | 14 | – | – | – | – | – | –
O=C(Cc1ccc(Br)cc1)Nc1ccc(Cl)cc1 | – | – | – | – | – | · | ·
O=C(Nc1ccccc1)c1cc(C2CCCN(C(=O)c3cccs3)C2)on1 (stereo unspecified) | 14 | · | – | – | – | 13 | –
CCCn1c(C)cc(C(=O)COc2ncnc3sccc23)c1C | 14.3 | – | – | – | – | 13.2 | –
S=C1NCC(c2ccccc2)S1 (stereo unspecified) | – | – | – | – | – | · | ·
